RORg inh = blocks mouse ROR gamma transcriptional activity; P51450; 310,000 compounds, 5.4% hits; Potency, µM (highest dose often 53.6 µM), usual class: inhibitors; AID 2551; Drosophila S2 Gal4-RORgamma UAS-luciferase reporter, 20 h; further: nearly all actives have a fitted effect of over 60% in size
Target sequence (P51450 whole entry, looked up, the tested form may be a part): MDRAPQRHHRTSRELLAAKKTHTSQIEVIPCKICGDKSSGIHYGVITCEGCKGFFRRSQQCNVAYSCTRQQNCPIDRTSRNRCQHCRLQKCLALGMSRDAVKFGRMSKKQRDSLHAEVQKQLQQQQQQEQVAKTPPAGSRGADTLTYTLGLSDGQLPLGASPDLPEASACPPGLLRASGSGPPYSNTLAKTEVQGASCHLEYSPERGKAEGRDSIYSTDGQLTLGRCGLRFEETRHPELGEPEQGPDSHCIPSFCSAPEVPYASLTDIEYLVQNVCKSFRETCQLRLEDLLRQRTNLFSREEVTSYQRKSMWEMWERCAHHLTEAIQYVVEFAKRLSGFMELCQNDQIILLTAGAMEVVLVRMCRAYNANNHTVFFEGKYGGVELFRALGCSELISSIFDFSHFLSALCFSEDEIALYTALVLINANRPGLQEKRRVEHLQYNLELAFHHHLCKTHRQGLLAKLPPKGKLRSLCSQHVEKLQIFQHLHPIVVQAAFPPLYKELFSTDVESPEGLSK
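Stably transfected Drosophila Schneider cells are the test system, with ROR gamma fused to Gal4 and luciferase under UAS control; luminescence is read after 20 hr of 700 uM copper sulfate induction at ambient temperature.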
Gal4-VP16 FLuc = inhibits Gal4-VP16 luciferase reporter, ROR gamma counter-screen; Drosophila S2 Gal4-VP16 UAS-luciferase, luminescence, 20 h; Potency, µM (top dose mostly 53.6 µM), actives largely listed as inhibitors; 310,000 compounds, 3.5% hits; AID 2546;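 further: Gal4-VP16 expression switched on by copper sulfate through the metallothionein promoter; nearly all actives have a fitted effect of over 50% in size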
KinaseGlo FLuc = counter-screen: inhibitors of Kinase-Glo firefly luciferase; Potency, µM (series often up to 38.3 µM), most hits filed as inhibitors; Kinase-Glo luciferase, ATP luminescence, 8 min; 200,000 compounds, 0.28% hits; further: nearly all actives have a fitted effect of over 60% in size
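Kinase-Glo luciferase light output from ATP and luciferin was measured with 10 uM ATP, within the enzyme's linear range. Buffer: 50 mM imidazole pH 7.2, 50 mM KCl, 7 mM MgCl2, 0.01% Tween 20, 0.05% BSA; luminescence read after 8 min at ambient temperature.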
Large screens that a line does not name were inactive. Compounds with a hit are over-represented: about 6.2% of the library has one in this group of screens. The call rests on the fitted dose curve; in most records, active means well fitted curve in the direction sought with a large enough effect; inconclusive means small, poorly fitted or top-dose-only effect, or another doubt; inactive means no such curve, though single readings can be large; an effect the other way counts as inactive or inconclusive.

Cc1cnc(NC(=O)CSc2nnc(COc3c(C)cccc3C)o2)s1	RORg inh 11.2µM, Gal4-VP16 FLuc inconclusive
CCOC(CCn1c(SCC(=O)NC2CCCC2)nc2ccccc2c1=O)OCC	none (no result: KinaseGlo FLuc)
COc1ccc(Cc2nc(=S)[nH][nH]2)cc1Br	RORg inh 7.94µM, Gal4-VP16 FLuc inconclusive
CCN(Cc1nc2ccccc2c(=O)[nH]1)Cc1nc2ccsc2c(=O)[nH]1	RORg inh 0.447µM, Gal4-VP16 FLuc 1µM
C=CCN(CC=C)S(=O)(=O)c1ccc(C(=O)Nc2nnc(CSC)o2)cc1	RORg inh 0.56µM, Gal4-VP16 FLuc 2.8µM
CC(=NC1CCCC1)c1c(C)[nH]n(-c2nc3ccccc3s2)c1=O	RORg inh 3.55µM, Gal4-VP16 FLuc inconclusive
COc1cc(/C=N/Nc2nc(Nc3ccc(C)cc3)nc(-n3nc(C)cc3C)n2)cc(OC)c1OC	Gal4-VP16 FLuc inconclusive
COC(=O)N1c2ccccc2C23[C@@H]4CN5CCC[C@]6(CCC12C(O)(C6)C4=O)[C@H]53	none
CCNC(=S)NNC(=O)c1cc(C)on1	RORg inh 18µM
O=C(Nc1ccc(S(=O)(=O)N2CCN(c3ccccc3)CC2)cc1)c1cccs1	RORg inh inconclusive
O=C(O)c1ccc2ncsc2c1	none (no result: KinaseGlo FLuc)
COc1cccc(NC(=S)NC(=O)/C=C/c2ccc(F)cc2)c1	RORg inh 7.1µM, Gal4-VP16 FLuc inconclusive (no result: KinaseGlo FLuc)
COc1ccc(-c2nn(-c3ccccc3)cc2/C=N/N=C(N)N)cc1OC	none
Nc1nc(-c2ccc(C(=O)O)cc2)cs1	none
COCC(C)Nc1nc(C)c(C(C)=O)s1 (stereo unspecified)	none
Nn1c(SCc2cccc(F)c2)nnc1-c1ccncc1	none (no result: KinaseGlo FLuc)
Cc1ccc(CS(=O)(=O)c2cn(CC(=O)N3CCOCC3)c3ccccc23)cc1	Gal4-VP16 FLuc inconclusive (no result: KinaseGlo FLuc)
FC(F)(F)Oc1ccc(Nc2nc3ccccc3o2)cc1	none
Cc1cc(-n2nnc3ccccc32)nc2ccccc12	none
c1ccc(-c2csc3ncnc(N4CCN(Cc5ccc6c(c5)OCO6)CC4)c23)cc1	none (no result: KinaseGlo FLuc)
S=C(NCCCCNC(=S)NCc1ccccc1)NCc1ccccc1	RORg inh inconclusive (no result: KinaseGlo FLuc)
O=C(N/N=C/C=C\c1ccccc1[N+](=O)[O-])c1cccs1	RORg inh 14.1µM, Gal4-VP16 FLuc inconclusive
Cc1cccc(NC(=S)NCc2ccco2)n1	RORg inh 1.26µM, Gal4-VP16 FLuc 4.47µM
Cc1cc(SCC(=O)c2ccccc2)n2nc(C)nc2n1	RORg inh 14µM, Gal4-VP16 FLuc 7.1µM
COc1ccc(NC(=O)NNC(=O)c2cc3occc3n2C)c(OC)c1	none (no result: KinaseGlo FLuc)
CC(=NC1CC1)c1c(-c2ccccc2)[nH]n(-c2nc3ccccc3s2)c1=O	RORg inh 1.26µM, Gal4-VP16 FLuc inconclusive
COc1ccccc1Oc1ccc2c(c1)C(=O)N(c1cccc3ncccc13)C2=O	RORg inh inconclusive, Gal4-VP16 FLuc 10µM
CN1CCN(c2ncc3nc(-c4ccccc4)c(=O)n(CCc4ccccc4)c3n2)CC1	none (no result: KinaseGlo FLuc)
S=C(NCCc1ccccc1)N/N=C/c1c(Cl)cccc1Cl	RORg inh 10µM, Gal4-VP16 FLuc 8.9µM
COc1ccc(-n2c(CCc3ccccc3)n[nH]c2=S)cc1	RORg inh 5µM
O=C(NNC(=O)c1ccccc1[N+](=O)[O-])c1ccccc1[N+](=O)[O-]	none
Cc1nc2cnc(OCc3ccccc3)nc2n(C)c1=O	RORg inh inconclusive (no result: KinaseGlo FLuc)
NNC(=S)NCCc1ccccc1	RORg inh 3.5µM, Gal4-VP16 FLuc 10µM
O=C(O)[C@@H](O)[C@@H](O)[C@H](O)C(=O)CO	none
CCc1ccccc1NC(=O)c1ccc2c(O)c(S(=O)(=O)c3ccc(OC)cc3)c(=O)[nH]c2c1	none (no result: KinaseGlo FLuc)
CNC(=S)Nc1ccc(OC(F)(F)F)cc1	RORg inh 7.08µM, Gal4-VP16 FLuc 10µM
Cn1c2ccccc2c(=O)c2ccc(F)cc21	none (no result: KinaseGlo FLuc)
CN(C)S(=O)(=O)c1ccc(C(=O)Nc2ccccc2SCCC#N)cc1	none
CCn1c(SCC(=O)Nc2ccc(-c3nc4ccc(C)cc4s3)cc2)nnc1-c1ccccc1	RORg inh 11.2µM, Gal4-VP16 FLuc 17.8µM
O=C(COc1ccccc1)Nc1nc2ccccc2[nH]1	RORg inh inconclusive (no result: Gal4-VP16 FLuc)
Cc1noc(C)c1C(=O)N1CCC2(CCCN(C(=O)NC(C)C)C2)CC1	none
CC(C)c1cc(C(F)(F)F)nc(NNc2nc(C(C)C)cc(C(F)(F)F)n2)n1	none (no result: RORg inh, Gal4-VP16 FLuc)
C[C@@H]1C=CCC(=O)OC[C@H](C)C(=O)OC[C@H]2O[C@H]1C=C[C@H]2O	none (no result: KinaseGlo FLuc)
Cc1nc(SCC(=O)NCc2ccco2)c2c(=O)n(C)c(=O)n(CC(C)C)c2n1	none
CCOc1ccc(NC(=O)CN(C)Cc2cc(=O)n3c(-c4ccccc4)csc3n2)cc1OCC	none
COc1ccc(NC(=O)CSc2ccc(-c3cccnc3)nn2)c(OC)c1	none (no result: KinaseGlo FLuc)
COc1ccc(-n2nc(C(=O)NCC(=O)N(C)Cc3ccccc3)c3ccccc3c2=O)cc1OC	none (no result: KinaseGlo FLuc)
CCc1nnc(NC(=O)CSc2ncc(-c3ccccc3)n2C)s1	RORg inh 11.2µM, Gal4-VP16 FLuc inconclusive

Bioassay records deposited in PubChem by National Center for Advancing Translational Sciences (NCATS).
